Bioassay records as filed in PubChem.
Shown are actives, neighbours in structure and some others; about 2% of the full set was active somewhere.
Granule exo inh: blocks lytic granule exocytosis; TALL-104 LAMP-1 surface exposure, flow cytometry; cells stimulated with thapsigargin and PMA; inhibition, % at 10 µM; 0.66% of 360,000 active; AID 651702;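 active = inhibition above about 55%, limit read from the data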
VLA-4 inh: inhibition in a human VLA-4 binding assay | VLA-4 expressing cells, ligand binding flow cytometry | P13612 | 0.2% of 330,000 active | inhibition, % (about 7 µM as worked out from the volumes in the protocol); in the data active = inhibition above about 50%
Target sequence (P13612 whole entry, looked up): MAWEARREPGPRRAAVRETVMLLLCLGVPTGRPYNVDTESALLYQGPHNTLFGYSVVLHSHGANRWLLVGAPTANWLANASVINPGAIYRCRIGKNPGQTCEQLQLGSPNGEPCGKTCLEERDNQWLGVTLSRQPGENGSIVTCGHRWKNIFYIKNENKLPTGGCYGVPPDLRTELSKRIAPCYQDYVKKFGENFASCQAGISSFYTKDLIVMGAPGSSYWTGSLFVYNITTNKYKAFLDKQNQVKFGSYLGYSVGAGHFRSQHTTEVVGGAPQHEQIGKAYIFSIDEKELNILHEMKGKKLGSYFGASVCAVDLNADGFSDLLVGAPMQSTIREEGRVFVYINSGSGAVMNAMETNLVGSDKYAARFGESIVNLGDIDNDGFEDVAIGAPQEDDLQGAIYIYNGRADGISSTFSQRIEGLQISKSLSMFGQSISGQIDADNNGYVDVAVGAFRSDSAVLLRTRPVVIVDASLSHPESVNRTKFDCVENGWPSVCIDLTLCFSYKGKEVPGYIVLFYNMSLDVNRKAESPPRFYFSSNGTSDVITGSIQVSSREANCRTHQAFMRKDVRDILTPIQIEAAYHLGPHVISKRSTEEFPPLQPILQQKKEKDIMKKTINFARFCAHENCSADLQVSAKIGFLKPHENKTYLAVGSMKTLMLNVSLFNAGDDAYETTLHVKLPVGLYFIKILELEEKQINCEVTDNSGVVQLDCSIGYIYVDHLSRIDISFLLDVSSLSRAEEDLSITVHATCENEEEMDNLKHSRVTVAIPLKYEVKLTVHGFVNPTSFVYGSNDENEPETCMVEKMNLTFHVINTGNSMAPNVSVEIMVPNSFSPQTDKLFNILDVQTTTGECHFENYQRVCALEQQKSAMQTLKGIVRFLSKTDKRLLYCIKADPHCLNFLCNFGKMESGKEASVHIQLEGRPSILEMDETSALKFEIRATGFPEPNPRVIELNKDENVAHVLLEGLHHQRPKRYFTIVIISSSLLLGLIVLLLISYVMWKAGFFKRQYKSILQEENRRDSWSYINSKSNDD
ABCB6 inh 2: human ABCB6 transporter inhibition; K562-ABCB6 porphyrin accumulation, flow cytometry, 1 h; hits give low values; fluorescence ratio to DMSO, % at 10 µM; 0.19% of 360,000 active;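 active = fluorescence ratio to DMSO below 75%, the collection mean minus 3 SD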;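 note: signal is porphyrin accumulated inside mitochondria; 100% equals median channel fluorescence of DMSO control wells; lower ratio means ABCB6 inhibition with less porphyrin fluorescence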
NR1D1 modulator: Rev-erb alpha (human) modulation. P20393. Rev-erbα–FITC-DNA binding, fluorescence polarization, 90 min. activity, % at 10 µM. 0.79% of 370,000 active. AID 1259318;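 active = activity above about 14%, limit read from the data; passing the limit was not always enough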;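 note: 0% = DMSO wells with 35 nM protein and 100% = DMSO wells with 750 nM protein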
PG9 Ab binder: small molecules binding HIV-1 gp120 antibody PG9; TR-FRET gp120-PG9 antibody binding; inhibition, % at 6.7 µM; 0.43% of 360,000 active; AID 624416; in the data active = inhibition above about 8.5%
PG9 binder conf: PG9 antibody binding, confirmed; 90% of 1,500 active; TR-FRET PG9 antibody binding, biochemical; shares compounds with PG9 Ab binder; inhibition, % at 6.7 µM; in the data active = inhibition above about 9%
PGV04 counter: counter-screen for PG9 binders: binding control antibody PGV04. shares compounds with PG9 Ab binder. inhibition, % at 6.7 µM. TR-FRET PGV04 antibody-gp120 binding, biochemical. 95% of 1,500 active; in the data active = inhibition above about 9.5%
PG9 bind DR: PG9 antibody binding, dose response; TR-FRET PG9 antibody-gp120 binding inhibition; shares compounds with PG9 Ab binder; IC50, µM; 95 tested, under 10 active; AID 651848; in the data active = IC50 below about 10 µM
PGV04 binding DR: counter-screen for PG9 binders: binding to control antibody PGV04; shares compounds with PG9 Ab binder; TR-FRET binding to control antibody PGV04; IC50, µM; 20% of 95 active
PG126 binding DR: binds control antibody PG126 in PG9 counter-screen | shares compounds with PG9 Ab binder | TR-FRET binding to antibody PG126, counterscreen | IC50, µM | 20% of 95 active | AID 651939
NR1D1 mod conf: Rev-erb alpha (human) modulation, hit confirmation; activation, % at 25 µM; AID 1259319; shares compounds with NR1D1 modulator; 61% of 3,000 active; Rev-erb alpha FITC-DNA binding, fluorescence polarization, 90 min;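 active = activation at or above a set limit, or at least 3 SD above the negative control mean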;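 note: 0% = 35 nM protein with DMSO and 100% = 750 nM protein high control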
RORg counter: RORgamma DNA-binding activity, dose-response counter-screen; shares compounds with NR1D1 modulator; purified RORgamma protein-FITC-DNA binding, fluorescence polarization; IC50, µM; 8% of 910 active;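 active = Compounds whose fitted half-maximal concentration for disrupting protein-DNA binding is below 10 micromolar; the record names Rev-erb in its text, so the target is in doubt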
* hit, by the source's call; i = inactive; . = not tested or not shown. Cut-off read from the data, not from the text of the source, unless noted: active = IC50 below about 9 µM; inactive = the rest.

SMILES | Granule exo inh | VLA-4 inh | ABCB6 inh 2 | NR1D1 modulator | PG9 Ab binder | PG9 binder conf | PGV04 counter | NR1D1 mod conf | others
O=C(CNS(=O)(=O)c1cccc2ccccc12)N1CCN(c2ncccn2)CC1 | . | . | . | -2 | . | . | . | .
O=C(O)c1ccccc1NC(=S)NC(=O)c1sc2ccccc2c1Cl | 0 | 6 | 89 | 8 | 9.8* | 17* | 19* | .
Clc1ccccc1Nc1nc(NCc2ccccc2)nc2ccsc12 | -1 | . | 93 | 21* | 18* | 27* | 36* | 5
COC(=O)[C@]12C[C@H](CC(=O)NCC3CCCCC3)C(=O)N(CCC3=CCCCC3)C1=C[C@H](C1CCCC1)O[C@@H]2C | . | . | . | -1 | . | . | . | .
O=C(OCCCN1CCC2(CCC(c3ccccc3)CC2)C1=O)c1ccccc1 (configuration not stated) | . | . | . | -1 | . | . | . | .
Cc1cccc(NC(=O)N2CCC(N(C)CCC(C)C)CC2)c1 | . | . | . | 1 | . | . | . | .
CCn1c(=O)n(CC(=O)N2CCN(c3ccc(F)cc3)CC2)c(=O)c2ccccc21 | . | . | . | 1 | . | . | . | .
Cc1ccc2nc(SCC(=O)Nc3ccc4sc(C)nc4c3)c(C#N)cc2c1 | 16 | 8 | 102 | 73* | 33* | 30* | 54* | 71* | RORg counter=>40
CC(=O)Nc1nnc(SCC(=O)c2ccc3c(c2)Cc2ccccc2-3)s1 | -2 | -14 | 99 | 55* | 10* | 21* | 49* | 18*
Cc1sc2nc(SC(C)C)nc(N)c2c1C | -4 | 3 | 96 | 49* | 11* | 8.8* | 13* | 41* | RORg counter=>40
COC(=O)[C@]12C[C@H](CC(=O)N3CCCCC3)C(=O)N(Cc3ccc(Cl)cc3Cl)C1=C[C@H](C1CCCC1)O[C@@H]2C | . | . | . | 7 | . | . | . | .
CCN1/C(=C/c2cccc[n+]2C)Sc2ccc(OC)cc21 | 5 | -284 | 347 | 6 | -7 | . | . | .
CCN1C(=O)c2cccc3c(S(=O)(=O)N4CCNCC4)ccc1c23 | -3 | -4 | 98 | -2 | 1 | . | . | .
O=C(CCc1ccccc1)N[C@H]1[C@H](OC(=O)c2cccnc2)CCC[C@@]12C(=O)N(Cc1ccccc1)c1ccccc12 | . | . | . | -2 | . | . | . | .
Cc1cc(-n2c(SCC(=O)Nc3ccc(F)c(F)c3)nc3n[nH]c(C)c3c2=N)ccc1Cl | -2 | 5 | 121 | 51* | 21* | 6 | 8 | 27*
COc1ccc(NC(=O)NNC(=O)COc2ccc3cc(Br)ccc3c2)cc1OC | 7 | 10 | 98 | 77* | 18* | 29* | 39* | 65* | RORg counter=>40
COc1ccc(NC(=O)COC(=O)c2ccc3c(c2)OCO3)c(OC)c1 | -1 | 11 | 92 | 175* | 22* | 33* | 29* | 180* | PG9 bind DR=>67;PGV04 binding DR=i;PG126 binding DR=i;RORg counter=>40
Cc1cc(NC(=O)CSc2nc3c(c(-c4cccnc4)c2C#N)CCC3)no1 | -1 | 1 | 102 | 41* | 20* | 32* | 66* | 39*
O=C(OCc1ccc(Br)cc1)c1ccncc1 | -8 | 0 | 93 | -1 | -3 | . | . | .
NC(=O)c1ncn([C@@H]2O[C@H](CNCc3ccccc3C#Cc3ccccc3)[C@@H](O)[C@H]2O)n1 | 8 | . | 99 | -6 | 0 | . | . | .
CCOC(=O)c1cc2sc(C)cc2n1CC(=O)NCc1ccc(F)cc1 | -1 | 13 | 95 | 27* | 59* | 49* | 75* | 11
CCOC(=O)c1c(NC(=O)Cc2ccccc2)sc2c1CC(C)(C)NC2(C)C | 5 | -11 | 102 | -6 | 1 | . | . | .
Cc1cc2nc(-c3ccc(SCC(=O)Nc4ccc(S(=O)(=O)N5CCCC5)cc4)nc3)[nH]c2cc1C | -1 | -20 | 101 | 31* | 16* | 8 | 27* | 32*
COc1ccc(NC(=O)CCn2c(=S)[nH]c3ccccc3c2=O)cc1 | -4 | 18 | 94 | 2 | 22* | 22* | 27* | .
CCN(CC)C(=S)SCC(=O)c1ccccc1 | -2 | -15 | 101 | -1 | 0 | . | . | .
SMILES | Granule exo inh | VLA-4 inh | ABCB6 inh 2 | NR1D1 modulator | PG9 Ab binder | PG9 binder conf | PGV04 counter | NR1D1 mod conf | others
Cc1ccc(C(=O)Nc2nc3ccccc3c(=O)s2)cc1 | 18 | -2 | 100 | 69* | 73* | 78* | 89* | 35* | RORg counter=2.1*
COC(=O)C1=C(C)N(C)C(=NCc2ccc3c(c2)OCO3)NC1c1cccc(F)c1 (configuration not stated) | . | . | . | -4 | 0 | . | . | .
COCCN(C[C@@H]1[C@H](c2ccccc2)[C@H](CO)N1c1nc(C)c(C)s1)S(=O)(=O)c1ccccc1[N+](=O)[O-] | . | . | . | 7 | . | . | . | .
C[N+]1=C(N)NC2=C3CCCCC3n3c(=O)n(-c4ccccc4)c(=O)n3C2C1 (configuration not stated) | . | . | . | -5 | . | . | . | .
Cc1ccc(-c2nc(C3CCCN(S(=O)(=O)c4ccc(C)c(C)c4)C3)no2)cc1 (configuration not stated) | . | . | . | -3 | . | . | . | .
O=C(CCCCCn1c(=S)[nH]c2ccc(N3CCOCC3)cc2c1=O)NCc1ccc(Cl)cc1 | 9 | 1 | 99 | 18* | 21* | 16* | 25* | 1
CCCCCCCCCCCCCCCC[n+]1cccc2ccccc21 | 40 | -23 | 96 | 7 | 1 | . | . | .
CCn1c(=O)cc(OCC(=O)N2CCc3ccccc32)c2ccccc21 | 3 | . | 94 | 45* | 40* | 50* | 71* | 12*
N#Cc1cc2c(nc1SCc1ccccc1)CCCC2 | 11 | 8 | 101 | 28* | 36* | 44* | 76* | 21*
Cn1c(SCC(=O)NCc2ccc3c(c2)OCO3)ncc(C(=O)Nc2ccc(F)cc2)c1=O | 0 | 7 | 92 | 40* | 21* | 16* | 18* | 51* | RORg counter=>40
CC(=O)c1cccc(Nc2nc(-c3ccccc3)nc3ccccc23)c1 | -8 | -8 | 96 | 26* | 36* | 12* | 22* | 8
COc1ccccc1-c1cccc2c3c([nH]c12)[C@@H]1C[C@H]2[C@@H](C(=O)N1CC3)[C@H](C)ON2C | . | . | . | -4 | 1 | . | . | .
